This is part of a sample that, as a whole, favours compounds with a hit. Of some 83,000 tested, about 20% had one in any assay.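 Results are percent growth after 48 hours of single-concentration exposure. 100 means growth as in untreated cells, lower positive values show inhibition; negative values down to -100 show cell death.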 Values without a mark were called inactive. The source made the active and inactive calls.

This test has as its system OVCAR-4 ovarian. The test can be described thus: NCI-60 one-dose screen, 48 h (100 = growth as untreated, 0 = no growth, -100 = all killed). The following applies: 10 µM unless noted. Here is the method:
Growth inhibition of the OVCAR-4 human tumor cell line is measured as a screen for anti-cancer activity. Cells are grown in 96 well plates and exposed to the test compound for 48 hours. Compounds are tested at a single concentration, which is 10^-5 M for most compounds. The reported endpoint is percent growth (GI% or GIPRCNT), where numbers from 0 - 100% represent growth inhibition, and numbers from -100% - 0 represent cell death. For example, a value of 40 represents 60% growth inhibition. A value of 0 means no net growth occurred over the course of the experiment. A value of -40 indicates 40% of cells at the beginning of the experiment died by the end of the experiment. A value of -100 means all cells are dead at the end of the experiment.
NCI-60 Human Tumor Cell Lines Screen was performed using the standard one-dose NCI protocol, which is described in more detail at https://dtp.cancer.gov/discovery_development/nci-60/default.htm.
Compounds with GIPRCNT values below 10 were considered active. Activity score was based on GIPRCNT using the following formula: […]
Score is 0 for GIPRCNT values of 100 or above, 50 for GIPRCNT values of 0, and 100 for GIPRCNT values of -100.
For `CN1C(=O)N(C)C2Nn3c(s/c(=C4\C(=O)N(CCc5ccccc5)c5ccccc54)c3=O)=NC21` (stereo not given), the growth was 79.3%. The result for `NCCNc1nc2ccccc2c2c(=O)c3cc(F)cc(Cl)c3sc12` reads -73.4% (active); that for `CCOC(=O)C1=C(C)N=c2s/c(=C\c3cc(Cl)ccc3O)c(=O)n2C1c1ccc(OC)cc1` (stereo not given), 94.7%. The result for `COc1ccccc1C(=O)/C=C/c1ccccc1` reads 88.6%. To `COc1ccc(/C=C/C(=O)c2c(C)nc3ccccc3c2/C=C/c2ccccc2)cc1O` belongs 61.9%; to `Cn1nc(C(C)(C)C)cc1NC(=O)Cc1ccc(/C=C2\C(=O)Nc3ccccc32)cc1`, 47.6%; to `O=C(Nc1ccc(N2CCNCC2)cn1)c1[nH]ncc1Nc1ncnc2sccc12`, 21.3%.

For the compound `COc1ccc(-c2nc(-c3ccccc3)c(-c3ccccc3)[nH]2)cc1OC1CCCCC1`, the growth is 74.2%. The result for `O=c1oc2ccc(I)cc2c(=O)n1-c1ccc(F)cc1F` reads 12.7%; that for `CCOc1ccc(Nc2ccnc3cc(Cl)ccc23)cc1`, 16.5%. The result for `CCC1=C[C@@H]2CN(C1)Cc1c([nH]c3ccccc13)[C@@](C(=O)OC)(c1cc3c(cc1OC)N(C)[C@H]1[C@@](O)(C(=O)OC)[C@H](OC(C)=O)[C@]4(CC)[C@@H]5C[C@@H]5CN5CC[C@]31[C@@H]54)C2` reads 14.6%.

`CC(=O)c1ccc2oc(=O)n(Cc3ccc(C#N)cc3)c(=O)c2c1`: the growth was 96.3%.

Take `Cc1ccc(C(=O)c2oc3ccc4c(C)cc(=O)oc4c3c2C)cc1`: the growth was 33.9%.

With `COc1ccc(Cn2c(Br)c3c(c2-c2cc(OC)c(OC)c(OC)c2)CCc2sc(NC(C)=O)nc2-3)cc1`, the growth was 49.8%. Consider `COc1ccccc1C1=C(Br)C(=O)c2nc(C)ccc2C1=O`, for which the growth is 97.8%.

As to `O=Cc1c(OCc2cnnn2CC(=O)Nc2ccc(Br)cc2)ccc2ccccc12`, the growth was 97%. To `CSc1nc2c(c(=O)n1C)N=C1c3ccccc3C(=O)C1C(c1ccccc1)N2` (stereo not given) belongs 72.6%; to `COc1ccc(-c2cn3c(C(=O)Nc4ccccc4Cl)c(-c4ccccc4)c4c3n2CCCC4)cc1`, 74.6%. The result for `CCCCCCCCCCCCCCn1cc(C2=C(c3coc4ccc(OC)cc34)C(=O)NC2=O)c2ccccc21` reads 102%; that for `Fc1cccc(COc2ccc(Nc3ncnc4onc(-c5ccccc5)c34)cc2)c1`, 43.3%. To `COc1ccc(N(C)c2nc(N)nc3sc4c(c23)CCCC4)cc1` belongs 36.2%; to `COC(=O)[C@H]1CCCN1C(=O)[C@H]1CCCN1C(=O)[C@H](Cc1c[nH]c2ccccc12)NC(=S)Nc1cc(C(F)(F)F)cc(C(F)(F)F)c1`, 62%. Take `O=c1c(-c2nc3ccccc3[nH]2)cc2ccccc2n1Cc1cn(Cc2ccccc2Cl)nn1`: the growth was -22% (active). The result for `Cc1sc2ncnc(Sc3nc4ccccc4[nH]3)c2c1C` reads -15.4% (active). `COc1ccc2occ(C3=C(c4c[nH]c5ccccc45)C(=O)NC3=O)c2c1`: the growth is -24.3% (active).

For `Cc1c(-c2csc(-n3nc(C(F)(F)F)cc3C(F)(F)F)n2)no[n+]1[O-]`, the growth was 87.4%.

On to `O=C(CN1C(=O)/C(=C\c2ccc(Cl)cc2)SC1=S)Nc1ncc(Cc2ccc(Cl)cc2)s1`, for which the growth was 105%. To `Nc1ccc(-c2nc3cc(Oc4ccc(Oc5ccc6[nH]c(-c7ccc(N)cc7)nc6c5)cc4)ccc3[nH]2)cc1` belongs 114%; to `COc1ccc(CCN2C(=O)/C(=C/c3ccc(C4Oc5ccccc5C5CC(c6cccc(OC)c6)=NN54)cc3)SC2=S)cc1` (stereo not given), 98.9%. The result for `O=C(O)CCC(=O)c1ccc(C2CCCCCC2)cc1` reads 102%; that for `O=C(Nc1ccc(Br)cc1F)c1cc(F)ccc1O`, 12.4%; that for `CC(C)CCOc1ccc(-c2n[nH]c(C(F)(F)F)c2-c2cncc(C#N)c2)c(O)c1`, 20.5%. `CN(C)c1ccc(N=Cc2ccc(N3CCOCC3)cc2)cc1`: the growth was 19.1%. The result for `CCCCCCc1cc2cc(-c3csc(/C=C/c4ccccc4)n3)c(=O)oc2cc1O` reads 36.8%; that for `NC(CCl)=NCCC[C@H](N)C(=O)O`, 93%; that for `COc1ccc(/C(C#N)=C/c2nc3c(N4CCOCC4)nc(Cl)nc3n2C)cc1OC`, -25% (active). For the compound `O=C(Nc1ccc(F)cc1F)c1cc(Cl)ccc1O`, the growth is 16.6%. Take `O=C1/C(=C\c2ccc[nH]2)c2ccccc2N1c1ccccc1`: the growth was 67.7%. To `COc1ccc(/C=C/C(=O)c2ccc(Nc3nc(NCCO)nc(Nc4ccc(Cl)cc4)n3)cc2)cc1` belongs 62.6%; to `COC(=O)/C(CCC=C(C)C)=C1\[C@@H](OC(C)=O)C[C@@]2(C)[C@H]1C[C@@H](O)[C@H]1[C@@]3(C)CC[C@H](NC(=O)c4cnccn4)[C@@H](C)[C@@H]3CC[C@@]12C`, 98.4%.

These data come from PubChem BioAssay (NCI).
